# Reference: article PMC5700166
# Where a chain is given by its changes, count along the chain named.
# Experiments:
# Assay in all cases: protein-binding microarray (PBM); PBM: ~300 nM protein, 6 mM HEPES pH 7.8, 80 mM KCl, 0.5 mM EDTA, 0.5 mM EGTA, 6% glycerol, 35 ng/ul poly-dIdC, 1% milk, 1 h, room temperature; Ap Aiptasia and Nv Nematostella (sea anemones) / Co Capsaspora / Aq Amphimedon (sponge) / Dm Drosophila / Hu human; RHD is the Rel homology domain; high values mean tight binding
# Conditions in all cases: dsDNA, one strand shown
# GST-Ap-NF-kB RHD = target: T1, GST-Ap-NF-kB RHD (Exaiptasia pallida (Aiptasia), UniProt A0A913YAJ5 2-422)
# T1 sequence: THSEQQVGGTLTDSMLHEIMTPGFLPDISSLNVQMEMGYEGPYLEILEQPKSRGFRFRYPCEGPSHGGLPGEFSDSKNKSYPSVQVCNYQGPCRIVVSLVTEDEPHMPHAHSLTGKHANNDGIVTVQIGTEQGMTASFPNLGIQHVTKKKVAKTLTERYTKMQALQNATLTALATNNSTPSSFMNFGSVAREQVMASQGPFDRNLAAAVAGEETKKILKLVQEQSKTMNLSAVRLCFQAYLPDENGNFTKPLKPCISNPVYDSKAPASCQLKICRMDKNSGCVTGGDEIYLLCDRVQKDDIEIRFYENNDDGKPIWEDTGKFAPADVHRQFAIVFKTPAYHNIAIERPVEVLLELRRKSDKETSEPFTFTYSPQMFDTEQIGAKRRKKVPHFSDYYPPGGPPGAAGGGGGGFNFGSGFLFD
# [1] = target: T2, GST-Nv-NF-kB (Cys allele) (Nematostella vectensis, UniProt E5G601 2-411)
# T2 sequence: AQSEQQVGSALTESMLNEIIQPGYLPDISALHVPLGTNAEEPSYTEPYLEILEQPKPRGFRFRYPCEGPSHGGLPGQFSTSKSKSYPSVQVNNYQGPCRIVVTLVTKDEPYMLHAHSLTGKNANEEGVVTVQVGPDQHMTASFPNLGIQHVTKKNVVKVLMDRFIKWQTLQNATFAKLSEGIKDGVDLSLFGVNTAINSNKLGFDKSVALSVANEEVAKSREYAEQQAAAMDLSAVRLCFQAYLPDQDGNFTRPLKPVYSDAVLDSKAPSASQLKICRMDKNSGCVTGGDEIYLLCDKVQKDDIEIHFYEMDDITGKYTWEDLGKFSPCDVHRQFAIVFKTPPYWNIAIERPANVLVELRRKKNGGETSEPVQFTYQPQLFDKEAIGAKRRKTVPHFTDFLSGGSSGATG
# [2] = target: T3, GST-Nv-NF-kB (Ser allele) (Nematostella vectensis, UniProt A7UNT2 2-411)
# T3 sequence: T2 sequence with Q21R, C66S, S207N, E215Q, V217A, E225K, A268E, D399E
# GST-Co-NF-kB = target: T4, GST-Co-NF-kB (Capsaspora owczarzaki, UniProt F1ARL5 200-546)
# T4 sequence: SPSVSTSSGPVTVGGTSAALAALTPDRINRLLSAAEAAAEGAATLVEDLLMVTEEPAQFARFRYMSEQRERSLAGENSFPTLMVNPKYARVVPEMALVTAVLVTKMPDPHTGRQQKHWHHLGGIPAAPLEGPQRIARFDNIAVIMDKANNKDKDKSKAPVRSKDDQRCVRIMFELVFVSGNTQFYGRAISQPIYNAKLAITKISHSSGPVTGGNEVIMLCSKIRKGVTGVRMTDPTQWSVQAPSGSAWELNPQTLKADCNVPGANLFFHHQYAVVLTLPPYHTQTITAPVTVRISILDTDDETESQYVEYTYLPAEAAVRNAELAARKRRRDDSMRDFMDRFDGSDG
# GST-Dm-Relish = target: T5, GST-Dm-Relish (Drosophila melanogaster, UniProt Q94527 99-473)
# T5 sequence: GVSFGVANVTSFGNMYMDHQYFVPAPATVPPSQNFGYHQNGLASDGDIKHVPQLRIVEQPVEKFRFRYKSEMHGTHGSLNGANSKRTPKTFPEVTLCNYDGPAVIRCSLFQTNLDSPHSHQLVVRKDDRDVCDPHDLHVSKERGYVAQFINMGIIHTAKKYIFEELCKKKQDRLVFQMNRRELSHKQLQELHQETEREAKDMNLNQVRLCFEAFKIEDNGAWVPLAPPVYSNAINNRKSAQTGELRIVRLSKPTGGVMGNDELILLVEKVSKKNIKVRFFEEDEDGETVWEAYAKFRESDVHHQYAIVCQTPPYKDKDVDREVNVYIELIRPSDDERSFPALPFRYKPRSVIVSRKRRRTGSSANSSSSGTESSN
# GST-Aq-NF-kB = target: T6, GST-Aq-NF-kB (Amphimedon queenslandica, UniProt A9Y5G7 2-389)
# T6 sequence: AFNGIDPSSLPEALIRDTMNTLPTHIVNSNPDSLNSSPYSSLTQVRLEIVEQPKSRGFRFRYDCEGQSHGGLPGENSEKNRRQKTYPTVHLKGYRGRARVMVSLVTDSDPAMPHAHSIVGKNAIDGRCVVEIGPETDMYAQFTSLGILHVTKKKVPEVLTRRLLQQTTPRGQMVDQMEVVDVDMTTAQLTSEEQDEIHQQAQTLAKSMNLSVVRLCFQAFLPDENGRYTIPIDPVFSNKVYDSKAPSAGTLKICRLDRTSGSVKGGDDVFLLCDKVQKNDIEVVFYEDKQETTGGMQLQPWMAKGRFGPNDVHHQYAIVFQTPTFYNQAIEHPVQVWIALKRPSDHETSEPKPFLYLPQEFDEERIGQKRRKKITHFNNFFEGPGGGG
# GST-Hu-p50 = GST-Hu-p50 (Homo sapiens, UniProt P19838 7-356)
# Sequence of GST-Hu-p50 (P19838 7-356): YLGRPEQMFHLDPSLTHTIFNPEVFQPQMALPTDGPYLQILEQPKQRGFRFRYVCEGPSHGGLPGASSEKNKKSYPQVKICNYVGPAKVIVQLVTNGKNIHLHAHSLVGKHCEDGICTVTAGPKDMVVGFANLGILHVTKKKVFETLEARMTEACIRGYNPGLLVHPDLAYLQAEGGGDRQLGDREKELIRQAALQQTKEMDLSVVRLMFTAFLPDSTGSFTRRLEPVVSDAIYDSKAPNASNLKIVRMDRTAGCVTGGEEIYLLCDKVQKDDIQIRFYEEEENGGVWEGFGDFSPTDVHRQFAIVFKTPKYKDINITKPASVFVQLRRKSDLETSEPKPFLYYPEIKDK
Sequence,binding signal (GST-Ap-NF-kB RHD) [z-score],binding signal [1] [z-score],binding signal [2] [z-score],binding signal (GST-Co-NF-kB) [z-score],binding signal (GST-Dm-Relish) [z-score],binding signal (GST-Aq-NF-kB) [z-score],binding signal (GST-Hu-p50) [z-score]
CCGATTAACATCAGAGCTCCCCCTGATGTTAATCGGGTCTTGATTCGCTTGACGCTGCTG,5.05,4.31,4.32,5.45,1.98,3.98,4.94
CCGATTAACATCAAAACTTTCCCTGATGTTAATCGGGTCTTGATTCGCTTGACGCTGCTG,4.81,8.68,8.65,6.16,4.08,7.54,5.54
CCGATTAACATCAAAAAACCCCCTGATGTTAATCGGGTCTTGATTCGCTTGACGCTGCTG,12.1,11.4,12.1,5.28,11.4,9.82,8.38
CCGATTAACATCAAGGGGAAGGGTGATGTTAATCGGGTCTTGATTCGCTTGACGCTGCTG,4.52,5.48,5.81,3.95,2,4.16,4.32
CCGATTAACATCAGGGGGTAACATGATGTTAATCGGGTCTTGATTCGCTTGACGCTGCTG,4.79,3.69,4.43,7.22,2.49,3.72,4.06
CCGATTAACATCACCCTCCCCCCTGATGTTAATCGGGTCTTGATTCGCTTGACGCTGCTG,4.55,4.25,4.55,6.06,3.66,3.9,4.13
CCGATTAACATCAGGGAAAGTACTGATGTTAATCGGGTCTTGATTCGCTTGACGCTGCTG,3.95,6.4,6.18,2.93,8.65,7.76,5.43
CCGATTAACATCAGGGAAAATTATGATGTTAATCGGGTCTTGATTCGCTTGACGCTGCTG,5.47,7.77,8.46,6.45,2.28,6.77,5.34
CCGATTAACATCAAAATTTCCCGTGATGTTAATCGGGTCTTGATTCGCTTGACGCTGCTG,4.72,6.89,6.74,6.32,4.72,6.67,4.8
CCGATTAACATCAGAAAATTCCCTGATGTTAATCGGGTCTTGATTCGCTTGACGCTGCTG,6.03,9.51,8,4.76,7.55,7.67,6.47
CCGATTAACATCAAATTTCCCAGTGATGTTAATCGGGTCTTGATTCGCTTGACGCTGCTG,2.47,3.48,3.63,4.39,2.71,3.48,3.07
CCGATTAACATCAAGAACCCCCGTGATGTTAATCGGGTCTTGATTCGCTTGACGCTGCTG,6.68,4.55,5.31,3.25,8.39,5.21,5.41
CCGATTAACATCAGCGATTCCCCTGATGTTAATCGGGTCTTGATTCGCTTGACGCTGCTG,6.31,6.55,8.57,5.5,3.63,4.44,5.54
CCGATTAACATCACGGGGCCCCCTGATGTTAATCGGGTCTTGATTCGCTTGACGCTGCTG,5.45,3.6,2.68,1.49,3.89,4.31,3.47
CCGATTAACATCAGATTTACCCCTGATGTTAATCGGGTCTTGATTCGCTTGACGCTGCTG,3.07,2.72,3.18,6.39,2.13,3.62,3.46
CCGATTAACATCAGGGGAAAGGATGATGTTAATCGGGTCTTGATTCGCTTGACGCTGCTG,4.44,5.7,6.71,4.77,1.2,4.14,3.87
CCGATTAACATCAACAATTTCCCTGATGTTAATCGGGTCTTGATTCGCTTGACGCTGCTG,3.9,5.04,6.92,4.63,2.52,4.15,4.08
CCGATTAACATCAAATGTTCCCCTGATGTTAATCGGGTCTTGATTCGCTTGACGCTGCTG,5.58,6.77,7.62,9.87,5.59,6.21,4.41
CCGATTAACATCAGGGGGATGCATGATGTTAATCGGGTCTTGATTCGCTTGACGCTGCTG,4.72,4.49,5.56,4.12,3.39,3.86,4.84
CCGATTAACATCACGGGGATCCCTGATGTTAATCGGGTCTTGATTCGCTTGACGCTGCTG,8.72,5.48,5.51,4.27,9.65,5.88,4.51
CCGATTAACATCAGGGGGAAAGATGATGTTAATCGGGTCTTGATTCGCTTGACGCTGCTG,5.81,5.7,7.72,8.03,2.89,5.04,5.75
CCGATTAACATCAGCAAATCCCCTGATGTTAATCGGGTCTTGATTCGCTTGACGCTGCTG,6.73,7.25,9.83,2.93,5.54,5.19,6.91
CCGATTAACATCAAAGTCCCGGGTGATGTTAATCGGGTCTTGATTCGCTTGACGCTGCTG,4.32,3.61,3.64,1.85,4.38,3.49,3.83
CCGATTAACATCAAAACCCCCCTTGATGTTAATCGGGTCTTGATTCGCTTGACGCTGCTG,8.76,7.32,7.84,3.85,10.5,8.03,7
